# Screening data (PubChem)
# Shown are actives, neighbours in structure and some others; about 2.2% of the full set was active somewhere.
# hiPSC survival: enhancers of human iPSC single-cell survival; AID 602274; survival enhancement, % at 20 µM; hiPSC single-cell survival, ATPlite luminescence; 100% = ROCK inhibitor wells, 0% = DMSO; 360,000 tested, 0.044% active; in the data active = survival enhancement above about 18%;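 also: cells exposed to compounds for 16 hours before the ATP read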
# Cardio protect: modulators protecting cardiomyocytes from myocardial damage | H9c2 cardiomyocytes, H2O2 injury protection, ATPLite, 2 h | protection from H2O2 cell death, % at 20 µM | 360,000 tested, 0.63% active | AID 588492;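 active = compounds giving at least 50% protection of heart cells from peroxide-induced death in the single-dose screen, raw or plate-pattern-corrected value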;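 also: 0% = DMSO wells with peroxide and 100% = DMSO wells without peroxide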
# Myeloid diff MLP: myeloid differentiation induction; ER-HoxA9 myeloid progenitors, lysozyme-GFP differentiation, flow cytometry; calls only at 10 µM; 360,000 tested, 1% active;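 active = normalized GFP-positive differentiation at or above the plate's own cutoff, the solvent-only control mean plus 3 SD; inconclusive = no clear call, values can overlap the other calls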;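 also: cells exposed to compound for four days before flow analysis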
# beta cell repl: induces beta-cell replication in MIN6 cells; MIN6 cells proliferation, ATPlite luminescence, 48 h; cells starved in 0.2% serum; 100% = growth in 10% serum; proliferation, % at 10 µM; 330,000 tested, 0.29% active;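 active = compounds whose signal lies at least 3.5 SD above the mean of all wells on their plate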;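 also: 0% = DMSO-treated cells in low-serum medium and 100% = 10% serum control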
# ABCB6 inh 2: human ABCB6 transporter inhibition; AID 602162; 360,000 tested, 0.19% active; K562-ABCB6 porphyrin accumulation, flow cytometry, 1 h; stronger effect = lower value; fluorescence ratio to DMSO, % at 10 µM;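 active = fluorescence ratio to DMSO below 75%, the collection mean minus 3 SD; inconclusive = too few cells collected in the well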;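 also: signal is porphyrin accumulated inside mitochondria; 100% equals median channel fluorescence of DMSO control wells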
# Target sequence (Q9NP58 whole entry, looked up): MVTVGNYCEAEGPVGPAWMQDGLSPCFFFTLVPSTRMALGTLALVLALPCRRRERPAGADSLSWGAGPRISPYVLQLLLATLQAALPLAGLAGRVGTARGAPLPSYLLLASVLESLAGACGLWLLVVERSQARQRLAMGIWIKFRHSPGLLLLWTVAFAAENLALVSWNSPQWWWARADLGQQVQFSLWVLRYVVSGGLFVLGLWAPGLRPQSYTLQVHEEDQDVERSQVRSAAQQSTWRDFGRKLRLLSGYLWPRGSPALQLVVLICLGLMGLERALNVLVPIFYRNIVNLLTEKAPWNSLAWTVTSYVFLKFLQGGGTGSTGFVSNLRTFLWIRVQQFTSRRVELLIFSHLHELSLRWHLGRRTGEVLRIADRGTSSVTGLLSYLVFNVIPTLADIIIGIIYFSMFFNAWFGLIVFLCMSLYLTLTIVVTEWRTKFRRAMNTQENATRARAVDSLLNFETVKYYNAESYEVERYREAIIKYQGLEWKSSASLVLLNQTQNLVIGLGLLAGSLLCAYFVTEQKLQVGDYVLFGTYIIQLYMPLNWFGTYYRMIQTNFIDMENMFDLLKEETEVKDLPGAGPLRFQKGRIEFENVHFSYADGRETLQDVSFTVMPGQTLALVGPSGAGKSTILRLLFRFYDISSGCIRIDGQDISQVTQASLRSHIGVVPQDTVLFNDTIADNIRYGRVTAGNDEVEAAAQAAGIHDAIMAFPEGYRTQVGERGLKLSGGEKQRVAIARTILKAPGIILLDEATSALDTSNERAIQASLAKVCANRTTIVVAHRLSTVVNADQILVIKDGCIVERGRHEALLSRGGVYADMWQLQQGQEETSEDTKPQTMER
# Active calls of the source: *; i = inactive; ? = inconclusive; . = not tested or not shown; + = active, no number.
SMILES,hiPSC survival,Cardio protect,Myeloid diff MLP,beta cell repl,ABCB6 inh 2
COc1ccc(S(=O)(=O)NC(=O)C2(C)CCN2C(=O)Cc2ccccc2Cl)cc1OC (centres undefined),-2.3,1.5,i,.,96.0
CC1CCN(C(=O)COC(=O)c2cc([N+](=O)[O-])ccc2N2CCOCC2)CC1,0.5,5.7,i,3.7,100.0
O=C(c1cccc(Cl)c1)N1CCCC(c2ccc(Cl)cc2)=N1,-0.2,-11.5,i,-4.4,100.0
O=C(NCc1ccccn1)C1CCCN(Cc2cnn(-c3ccccc3)c2-n2cccc2)C1 (centres undefined),-1.8,11.0,i,1.0,103.0
CC(C)C1=C2OC(N)=C(C#N)C(C#N)=C2C(C)CC1 (centres undefined),1.0,1.1,i,0.6,102.0
Cc1ccccc1NC(=O)c1cccc(S(=O)(=O)N2CCCCC2)c1,-0.1,6.3,i,-2.1,96.0
COc1cc2ncnc(NCc3cccc(Cl)c3)c2cc1OC,-0.1,-5.5,+,2.4,114.0
CC1(C(=O)NS(=O)(=O)c2ccc(Cl)cc2)CCN1C(=O)Cc1ccc(-c2ccccc2)cc1 (centres undefined),-1.0,-0.8,i,.,93.0
COc1ccccc1/C=C1\SC(=S)N(CCC(=O)NNC(=O)c2ccccc2O)C1=O,0.2,59.9*,i,-6.9,101.0
C/C(=N\O)C(=O)NCC1CCNCC1,-1.6,-0.8,i,-2.4,97.0
O=C(Nc1ccc(Cl)c(-c2nc3ccccc3[nH]2)c1)c1ccc2c(c1)OCO2,1.2,-0.7,+,-3.5,97.0
CCC(=O)Nc1ccc2nc(C3CC3)n(Cc3ccccc3)c(=O)c2c1,-2.3,-1.9,i,-1.9,106.0
CCCOC(=O)Oc1ccc2c(=O)c(Oc3cc(C)cc(C)c3)coc2c1,25.3*,-0.1,i,-3.3,102.0
COCCN(C(=O)CN1CCc2ccccc21)c1c(N)n(Cc2ccccc2)c(=O)[nH]c1=O,-0.4,0.9,i,-3.4,111.0
CCN(CC)S(=O)(=O)c1ccc2oc(C(=O)NCC3COc4ccccc4O3)c(C)c2c1 (centres undefined),-2.4,54.0*,i,-4.1,93.0
Cc1c(C)n(CCC#N)c2ccc(Cl)cc12,3.1,-0.4,i,-2.8,95.0
CCOC(=O)c1sc(N2N=C(C)/C(=C\c3ccc(OCC(=O)OC)cc3)C2=O)nc1C,2.9,58.1*,i,-3.9,101.0
CCc1ccc(CN(Cc2cccnc2)C(=O)/C=C/c2ccc(OC)cc2)cc1,0.7,-12.3,+,-4.2,133.0
CC(=NCc1ccccc1)c1ccccc1O,-2.4,0.7,i,.,102.0
CCSc1nnc(-c2sc3nnc(-c4ccccc4)c(-c4ccccc4)c3c2N)o1,1.2,2.8,+,-2.3,582.0
CC(=O)Nc1sc(N/N=C/c2ccccc2)nc1-c1ccc(C)cc1,0.2,1.3,i,-0.9,96.0
CCCOC(=O)C1NC(=O)N2C(C(=O)OCCC)C(C)(C)S[C@H]12 (some centres undefined),22.8*,3.1,i,-1.8,99.0
COc1cc2c(cc1OC)C1=C(C#N)CC/C(=N\S(=O)(=O)c3cccc(Cl)c3)N1CC2,3.6,23.6,i,1.3,73.0*
O=C(N/N=C/c1ccccn1)c1cc(-c2ccccc2Cl)n[nH]1,1.0,45.1,i,-1.9,98.0
Cn1cc(CN2CCC(C(=O)Nc3cccc(-c4cccc(F)c4)c3)CC2)cn1,-0.2,7.1,i,-2.7,100.0
SMILES,hiPSC survival,Cardio protect,Myeloid diff MLP,beta cell repl,ABCB6 inh 2
CCN(CC)c1ccc(/C=C2\SC(N)=NC2=O)cc1,0.0,-8.8,+,2.5,140.0
COc1ccc(CNC(=O)Cc2c(C(=O)O)[nH]c3ccccc23)c(OC)c1,0.7,-0.7,+,-1.2,136.0
Cc1ccc(S(=O)(=O)c2nc(S(C)(=O)=O)sc2N2CCCCC2C)cc1 (centres undefined),-0.5,-1.7,+,6.7,95.0
COc1ccc(C(=O)c2coc3ccc(O)c(CN4CCCCC4)c23)cc1,-2.9,-0.5,+,1.3,96.0
O=C(N/N=C/c1ccc(O)c(O)c1O)/C(=C/c1ccc([N+](=O)[O-])cc1)NC(=O)c1ccccc1,2.6,60.9*,i,-5.4,97.0
Cn1cnnc1Sc1ccc(/C=C(\CC(=O)O)c2nc3ccccc3s2)cc1[N+](=O)[O-],0.3,7.1,i,1.5,98.0
c1ccc(Cn2nnnc2C(c2cccnc2)N2CCN(C3CCCCC3)CC2)cc1 (centres undefined),1.1,79.1*,i,-0.9,91.0
COc1ccc(C(=O)Nc2cccc(/C(C)=N/NC(=O)c3ccc([N+](=O)[O-])c(C)c3)c2)cc1OC,0.0,94.8*,i,0.0,102.0
Cc1ccc(C(=O)CCC(=O)O)cc1,.,.,.,0.0,.
COc1ccc(OC)c(C(=O)c2coc3ccc(O)c(CN(C)C)c23)c1,-0.1,2.5,i,-2.4,99.0
Cc1nn(-c2ccccc2)c(Cl)c1/C=N/Nc1ccc(S(=O)(=O)Nc2ccccc2C(=O)O)cc1[N+](=O)[O-],0.6,-17.5,i,-6.2,146.0
O=C(N/N=C/c1ccccn1)c1[nH]c2ccc([N+](=O)[O-])cc2c1-c1ccccc1,0.5,84.1*,i,-6.6,99.0
O=C(COc1ccccc1Cl)NNC(=O)Cn1[nH]c(=O)c2ccccc2c1=O,-1.3,92.4*,i,-0.9,100.0
COc1cc(-c2cnc3c(NC=O)cc(-c4cccnc4)cn23)cc(OC)c1OC,-3.1,76.0*,?,.,89.0
COc1ccccc1N1C(=O)N(C(C)=O)C2C1Nc1ccccc1N2C (centres undefined),-0.1,11.2,+,-3.0,190.0
CC1CCN(S(=O)(=O)c2ccc(C(=O)OCc3ccc4c(c3)OCO4)cc2)CC1,2.0,-10.1,i,1.8,105.0
COc1cccc(/C=N/NC(=O)CN2CC(c3ccccc3)CC2=O)c1O (centres undefined),-2.8,56.4*,i,-2.8,91.0
CCSc1nnc(COc2ccccc2)n1CC,0.2,-4.8,i,-2.6,97.0
Cc1ccc(N(CCC#N)C(=O)CSc2nc3ccccc3c(=O)[nH]2)cc1,0.3,80.1*,i,-2.2,96.0
CCOc1ccc(S(=O)(=O)NCCC(=O)N2CCN(c3ccc(OC)cc3)CC2)cc1,-0.5,4.1,i,0.8,90.0
O=C1NC(=S)S/C1=C/c1ccc(OC(=O)c2ccco2)cc1,-0.3,-16.5,+,-2.3,99.0
CCOC(=O)C1(N(CC)CC)Sc2cc(C)ccc2NC1=O (centres undefined),-3.0,-3.7,i,0.8,100.0
CC(C)(C)c1ccc(C(=O)CCCSC2=C(C#N)C(c3ccco3)C3=C(CCCC3=O)N2)cc1 (centres undefined),-0.7,-0.5,i,-5.7,57.0*
